In the library only some 3.6% were active in any assay of this set; here they are far more common.
HTT-AS promoter = activators of huntingtin-antisense promoter activity | HEK293 HTT-AS promoter firefly luciferase reporter, 24 h; response scale: percent change from vehicle, -100% = no light | Potency, µM (titrated, usually from 57.5 µM), inactives show at the highest dose activity change, positive = activation, hits mostly activators | 48,000 tested, 0.24% active | AID 1508624; further: potency means the concentration at half of the fitted maximal effect; nearly all actives have a fitted effect of over 55% in size
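Firefly luciferase signal from promoter-reporter HEK293 cells was scaled between vehicle (0%) and zero RLU (-100%). Compounds were tested at final concentrations of up to 57.5 uM over 24 h at 37 degrees C. PTC124 at 50 uM final served as control inhibitor.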
mTORC1 inh = inhibitors of mTORC1 signaling in Tsc2-/- p53-/- MEF cells. Tsc2-/- p53-/- MEF, phospho-rpS6 immunofluorescence/PI, 24 h. Potency, µM (titrated, usually from 38.3 µM), for inactives: top-dose activity change, negative = inhibition, usual class: inhibitors. 44,000 tested, 0.78% active. AID 493208;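 further: potency means the concentration at half of the fitted maximal effect; plate controls were DMSO for no effect and rapamycin for full effect; nearly all actives have a fitted effect of over 50% in size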
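Compounds act on Tsc2-/-, p53-/- fibroblasts carrying an empty vector for 24 h before fixation and dual staining for phospho-S6 and DNA (propidium iodide). Values are percentages of cells above a rapamycin-defined pS6/PI threshold.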
HTT prom inh = inhibitors of huntingtin promoter activity | HEK293 HTT promoter firefly luciferase reporter, 24 h | Potency, µM (highest dose often 57.5 µM), for the others: at the top dose activity change, negative = inhibition, most hits filed as inhibitors | 48,000 tested, 0.93% active | AID 1508623; further: potency means the concentration at half of the fitted maximal effect; nearly all actives have a fitted effect of over 50% in size
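HEK293 Fluc reporter, 2,500 cells/well, 24 h pre-culture; cpds up to 57.5 uM final, 24 h 37 degrees C; Dual-Glo, 10 min RT; normalized vehicle = 0%, zero RLU = -100%.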
PMP22 txn prim = modulates PMP22 transcription in S16 Schwann cells | S16 Pmp22-F2sN Schwann cells, FLuc/NLuc coincidence luminescence, 24 h | Potency, µM (titrated, usually from 57.5 µM), for inactives: top-dose activity change, negative = inhibition, usual class: inhibitors | 43,000 tested, 2% active; active means clear falling dose curves in both reporters; inconclusive means both reporters move, but less clearly or upward; inactive means either reporter flat; the % is the NLuc reporter signal; further: potency means the concentration at half of the fitted maximal effect; on the % scale 0 is the no-effect control and ±100 the full control effect
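Luminescent read-out of sequential FLuc and NLuc signals from a reporter embedded in the Pmp22 3' UTR of S16 Schwann cells, taken after 24 h compound exposure at 37C; compounds reducing both signals score as inhibitors of expression.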
SKOV3 invasion = blocks SKOV3ip1 adhesion and invasion in omental model; SKOV3ip1-GFP adhesion/invasion on 3D omental model, fluorescence; Potency, µM (series often up to 45.8 µM), for inactives: top-dose activity change, negative = inhibition, hits mostly inhibitors; 46,000 tested, 0.1% active; AID 1963576;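 further: potency means the concentration at half of the fitted maximal effect; plate controls were DMSO wells for no effect and tomatine positive control wells for full effect; nearly all actives have a fitted effect of over 65% in size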
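Adhesion/invasion was scored as fixed GFP-labeled SKOV3ip1 cell counts (488/509 nm), normalized to DMSO and tomatine controls. Cancer cells in serum-free medium, with four compound doses (0.36-46 umol/L), sat 2 hr at RT then 16 hr at 37 C on a 48 hr fibroblast/mesothelial/ECM culture.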
S16 viability = S16 Schwann cell cytotoxicity. AID 1508642. 43,000 tested, 0.48% active. S16 Pmp22-F2sN Schwann cells viability, CellTiter-Glo, 24 h. Potency, µM (titrated, usually from 57.5 µM), for inactives: top-dose activity change, negative = cytotoxicity, usual class: cytotoxic; further: potency means the concentration at half of the fitted maximal effect; on the % scale 0 is the no-effect control and ±100 the full control effect; nearly all actives have a fitted effect of over 65% in size
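Seed 500-1,000 S16 Pmp22-F2sN cells per well in phenol-red-free DMEM with 10% heat-inactivated FBS; pin-add 23 nL compound; incubate 24 h at 37C; add CellTiter-Glo, wait 15 min protected from light; read luminescence.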
NLuc sat counter = counter-screen for PMP22 expression modulators: NanoLuc inhibition, saturating substrate. shares compounds with PMP22 txn prim. Secreted NLuc enzyme (filtered S16 cell medium), Nano-Glo luminescence. Potency, µM (series often up to 57.5 µM), inactives show top-dose activity change, negative = inhibition, hits mostly inhibitors. 690 tested, 4% active; further: potency means the concentration at half of the fitted maximal effect; on the % scale 0 is the no-effect control and ±100 the full control effect
NLuc Km counter = inhibits NanoLuc under Km conditions, PMP22 counter-screen; Potency, µM (top dose mostly 57.5 µM), for inactives: at the highest dose activity change, negative = inhibition, actives largely listed as inhibitors; secreted NLuc enzyme, coelenterazine luminescence, Km conditions; shares compounds with PMP22 txn prim; 690 tested, 5% active; AID 1508639; further: potency means the concentration at half of the fitted maximal effect; on the % scale 0 is the no-effect control and ±100 the full control effect
FLuc ctr PMP22 = counter-screen for PMP22 expression modulators: firefly luciferase inhibition | shares compounds with PMP22 txn prim | purified P. pyralis FLuc, luminescence, 10 min | Potency, µM (highest dose often 57.5 µM), for inactives: at the top dose activity, negative = inhibition, actives largely listed as inhibitors | 690 tested, under 10 active | AID 1508640; further: % of control where 0% means no effect
Target sequence (P08659 whole entry, looked up): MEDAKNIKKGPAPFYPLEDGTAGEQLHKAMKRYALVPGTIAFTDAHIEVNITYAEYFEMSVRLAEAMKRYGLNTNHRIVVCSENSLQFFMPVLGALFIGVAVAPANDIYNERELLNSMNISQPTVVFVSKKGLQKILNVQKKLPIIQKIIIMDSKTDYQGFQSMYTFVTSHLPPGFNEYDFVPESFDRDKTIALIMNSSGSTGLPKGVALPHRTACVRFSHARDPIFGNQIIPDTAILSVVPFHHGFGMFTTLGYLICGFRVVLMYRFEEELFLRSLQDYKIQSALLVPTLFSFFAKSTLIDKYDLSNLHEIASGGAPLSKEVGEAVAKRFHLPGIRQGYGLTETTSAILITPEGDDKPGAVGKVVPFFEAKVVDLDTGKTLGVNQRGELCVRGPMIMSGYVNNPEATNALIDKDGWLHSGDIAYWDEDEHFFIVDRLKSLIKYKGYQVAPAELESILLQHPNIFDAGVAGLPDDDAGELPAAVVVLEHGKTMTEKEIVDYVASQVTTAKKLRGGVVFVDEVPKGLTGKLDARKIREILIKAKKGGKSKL
S16 viab conf = confirmation of cytotoxicity in S16 Pmp22-F2sN Schwann cells (luciferase reporters placed in the Pmp22 gene) | AID 1508641 | 690 tested, 7% active | Potency, µM (titrated, usually from 57.5 µM), without a hit: at the highest dose activity change, negative = viability loss, hits mostly cytotoxic | shares compounds with PMP22 txn prim | S16 Schwann cells viability, CellTiter-Glo ATP luminescence, 24 h; further: potency means the concentration at half of the fitted maximal effect; on the % scale 0 is the no-effect control and ±100 the full control effect
PMP22 txn cnf = PMP22 transcription modulation, confirmatory; shares compounds with PMP22 txn prim; S16 Schwann cells Pmp22-F2sN, dual luciferase, 24 h; Potency, µM (doses to about 57.5 µM), for the others: top-dose activity change, negative = inhibition, usual class: inhibitors; 690 tested, 22% active; AID 1508646; active means clear falling dose curves in both reporters; inconclusive means both reporters move, but less clearly or upward; inactive means either reporter flat; the % is the FLuc reporter signal; further: potency means the concentration at half of the fitted maximal effect
PMP22 HiBiT cnf = rat PMP22 protein level modulation, confirmatory. shares compounds with PMP22 txn prim. S16 Schwann cells Pmp22-HiBiT, luminescence, 48 h. Potency, µM (top dose mostly 27.9 µM), for the others: top-dose activity change, negative = inhibition, usual class: inhibitors. 95 tested, under 10 active. AID 1508647
Target sequence (P25094 whole entry, looked up): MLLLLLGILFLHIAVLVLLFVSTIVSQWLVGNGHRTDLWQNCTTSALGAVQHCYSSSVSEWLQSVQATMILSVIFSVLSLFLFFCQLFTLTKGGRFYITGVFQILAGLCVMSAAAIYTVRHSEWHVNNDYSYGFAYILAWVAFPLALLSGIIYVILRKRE
The depositor's hits bear a star; i = inactive; ? = inconclusive; · = not tested or not shown. Unless noted, the call rests on the fitted dose curve; in most records, active means well fitted curve in the direction sought with a large enough effect; inconclusive means small, poorly fitted or top-dose-only effect, or another doubt; inactive means no such curve, though single readings can be large; an effect the other way counts as inactive or inconclusive.

SMILES	HTT-AS promoter	mTORC1 inh	HTT prom inh	PMP22 txn prim	SKOV3 invasion	S16 viability	NLuc sat counter	NLuc Km counter	FLuc ctr PMP22	S16 viab conf	PMP22 txn cnf	others
Cc1ccc(CS(=O)(=O)c2ncc(Cl)c(C(=O)Nc3nc4ccc(F)cc4s3)n2)cc1	-86.1%	-1.1%	?	5.39µM*	-9.4%	?	-11.4%	?	7.5%	?	16.5µM*	PMP22 HiBiT cnf=?
CC[C@H]1OC(=O)[C@H](C)[C@@H](O[C@H]2C[C@@](C)(OC)[C@@H](O)[C@H](C)O2)[C@H](C)[C@@H](O[C@@H]2O[C@H](C)C[C@H](N(C)C)[C@@H]2O)[C@](C)(O)C[C@@H](C)CN(C)[C@H](C)[C@@H](O)[C@]1(C)O	-7.8%	·	-2.5%	·	0.4%	·	·	·	·	·	·
COc1cccc(NC(=O)c2cc3c(-c4ccc(Cl)cc4)nn(C)c3s2)c1	-20.0%	-1.9%	?	-8.8%	5.8%	-18.1%	·	·	·	·	·
COc1cc2nccc(Oc3ccc(NC(=O)NC4CC4)c(Cl)c3)c2cc1C(N)=O	-22.4%	·	?	·	-1.2%	·	·	·	·	·	·
O=C(C1CCN(c2ncnc3c2nc2n3CCCCC2)CC1)N1CCN(c2cccc(Cl)c2)CC1	-47.8%	-10.4%	?	?	-29.8%	-27.6%	·	·	·	·	·
COc1ccc(NC(=O)CSc2oc(-c3cccs3)nc2S(=O)(=O)c2ccc(C)cc2)c(OC)c1	2.0%	3.1%	-28.4%	59.5%	1.2%	7.2%	·	·	·	·	·
CCCCCOc1ccc(/C=C/C(=O)Nc2sc(C)c(C)c2C(=O)OCC)cc1OC	2.1%	2.7%	1.8%	7.13µM*	-29.6%	-14.8%	-6.2%	0.5%	-9.6%	6.7%	-18.8%
COc1ccc(C2CC(=O)N(CC(=O)Nc3cccc(C)c3C)c3ccccc3S2)cc1OC (centres undefined)	-37.4%	-6.7%	?	11.9µM*	4.8%	-5.7%	?	?	2.2%	-16.1%	-37.9%
COc1ccc(NC(=O)N2CCc3c(sc4c3CCCC4)C2c2ccc(F)cc2)cc1 (centres undefined)	-22.2%	19.9%	?	15.2µM*	-1.0%	?	-11.6%	-13.3%	2.1%	?	-30.2%
COc1ccccc1N1CCN(c2ncnc3c2cnn3-c2cc(Cl)ccc2C)CC1	-22.9%	2.6%	?	8.43µM*	-4.8%	?	?	?	2.8%	?	?
COC(=O)C=CC(=O)OC	-30.7%	·	?	·	14.6%	·	·	·	·	·	·
CCCS(=O)(=O)Nc1ccc(F)c(C(=O)c2c[nH]c3ncc(Cl)cc23)c1F	-41.1%	·	?	·	-9.4%	·	·	·	·	·	·
COc1ccc(Cn2c(SCC(N)=O)nc3c(sc4ccccc43)c2=O)cc1	7.8%	-6.5%	10.5%	12.1µM*	i	?	-5.8%	-1.6%	10.2%	27.3µM*	?
Cc1c(Cl)cccc1Nc1nn2c(=O)c3ccc(C(=O)NCCc4ccccc4)cc3nc2s1	-5.0%	-3.0%	-12.8%	10µM*	i	?	-15.2%	?	0.9%	27.3µM*	14.5µM*
Cc1c(C(=O)NCc2ccccc2)sc2nc[nH]c(=O)c12	6.8%	-8.3%	12.8%	-38.2%	16.1%	-0.4%	·	·	·	·	·
CC(=O)Nc1ccc(NC(=O)c2nc(SCc3ccccc3C)ncc2Cl)cc1	-15.8%	-6.1%	-6.9%	?	-8.6%	6.0%	·	·	·	·	·
Cc1ccc(CCNC(=O)c2c[nH]c3ccc(S(=O)(=O)Nc4ccc(C)cc4C)cc3c2=O)cc1	-29.6%	-14.7%	?	?	?	-0.6%	·	·	·	·	·
Cc1ccc2nc(-c3cccc(NC(=O)CSc4ccc(Cl)cc4)c3)oc2c1	?	?	29.1%	-4.6%	-31.3%	6.5%	·	·	·	·	·
COc1ccc2nc(NC(=O)c3nc(S(=O)(=O)Cc4ccc(C)cc4)ncc3Cl)sc2c1	-35.9%	?	-1.9%	7.27µM*	?	28.2µM*	-4.6%	4.3%	2.7%	17.2%	28.9%
COc1cc(-c2nc(Cn3nnc(C(=O)Nc4cc(C)cc(C)c4)c3C)c(C)o2)cc(OC)c1OC	-34.8%	-11.5%	?	?	i	5.5%	4.85µM*	3.85µM*	-8.5%	-1.7%	?
CCc1ccc(OCC(=O)Nc2cc3oc4ccccc4c3cc2OC)cc1	-3.4%	1.2%	1.8%	6.45µM*	i	4.4%	5.5%	2.0%	3.1%	-13.0%	18.3µM*	PMP22 HiBiT cnf=10.8%
COC(=O)c1c(C)oc2ccc(N(C(=O)c3ccncc3)S(=O)(=O)c3c(C)cc(C)cc3C)cc12	-37.9%	-15.6%	?	3.77µM*	-3.5%	-11.5%	-8.3%	6.1%	10.7%	-7.0%	?
CCCN1CCN(CCCNC(=O)Cn2c(-c3cccs3)cc3ccccc32)CC1	-13.9%	1.3%	-26.2%	?	4.5%	6.0%	·	·	·	·	·	PMP22 HiBiT cnf=?
CCOC(=O)c1c(NC(=O)c2ccc(S(=O)(=O)N3CCCC(C)C3)cc2)sc2c1CC(C)(C)NC2(C)C (centres undefined)	?	?	-66.0%	?	i	?	·	·	·	·	·
CCOC(=O)C(CC)Sc1ncnc2sc3c(c12)CCCC3 (centres undefined)	-28.8%	-15.6%	-20.2%	?	-9.8%	1.9%	·	·	·	·	·
CCOc1ccc(-n2ccnc2SCC(=O)Nc2nc3ccc(C)cc3s2)cc1	-16.0%	-16.3%	?	8.91µM*	3.7%	2.9%	-1.6%	?	-6.5%	-1.0%	-20.9%
